Laboratory results reported in PubChem BioAssay.
The source made the active and inactive calls.

How the values were obtained:
[1] = target: Albumin (Bos taurus) (UniProt P02769); assay: bovine serum albumin binders on microarray, profiling panel, artefact control for SMM control protein annotation, biochemical, small-molecule microarray, Alexa647 label, 635/667 nm fluorescence (AID 1118); settings: BSA-A647 binding, fluorescence 635 nm, higher = more signal;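 also: score merges 667 nm emission intensity and signal-to-noise per printed compound spot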
Albumin (Bos taurus), sequence (P02769 whole entry, looked up): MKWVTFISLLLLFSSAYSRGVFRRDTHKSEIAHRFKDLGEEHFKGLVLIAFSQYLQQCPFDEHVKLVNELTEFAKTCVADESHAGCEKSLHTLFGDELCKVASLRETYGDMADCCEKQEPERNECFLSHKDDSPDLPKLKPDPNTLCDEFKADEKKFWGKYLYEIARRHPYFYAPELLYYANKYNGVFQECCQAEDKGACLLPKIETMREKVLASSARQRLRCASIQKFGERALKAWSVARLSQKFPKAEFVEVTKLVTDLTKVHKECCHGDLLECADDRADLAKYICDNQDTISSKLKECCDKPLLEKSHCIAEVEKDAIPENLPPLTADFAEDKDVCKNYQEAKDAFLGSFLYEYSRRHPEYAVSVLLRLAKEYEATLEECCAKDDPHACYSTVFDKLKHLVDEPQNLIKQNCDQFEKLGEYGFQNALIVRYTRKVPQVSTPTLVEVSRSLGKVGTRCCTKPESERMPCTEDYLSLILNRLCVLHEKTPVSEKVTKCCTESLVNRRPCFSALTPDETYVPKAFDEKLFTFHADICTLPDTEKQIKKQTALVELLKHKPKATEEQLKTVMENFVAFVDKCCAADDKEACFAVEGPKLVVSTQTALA

[2] = small-molecule microarray binders of probe aXIP, primary screen, biochemical, NeuroSMM set, 635/667 nm fluorescence (AID 1119); settings: higher = more signal, called active from +8 up or from −8 down;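 also: probe is the protein aXip251-270 applied at 1 µg/mL to compound-printed slides; binding of probe to printed compounds measured as 667 nm fluorescence plus signal to noise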
[3] = small-molecule binders of probe aNOTCH3, primary screen, biochemical, small-molecule microarray, 635/667 nm fluorescence (AID 1120); settings: higher = more signal;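 also: probe is a biotin-tagged antibody raised against NOTCH3 rather than NOTCH3 protein; score merges spot fluorescence near 667 nm with spot signal to noise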
[4] = small-molecule binders of probe aNOTCH2, primary screen, biochemical, small-molecule microarray, 635/667 nm fluorescence (AID 1121); settings: higher = more signal;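 also: score merges feature fluorescence read at 667 nm with its signal to noise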
[5] = target: Carbonic anhydrase 2 (Homo sapiens) (UniProt P00918); assay: CAII small-molecule binders, profiling panel, biochemical, small-molecule microarray, Alexa647-labelled CAII (AID 1122); settings: CAII-A647 binding fluorescence, higher = more signal
[6] = COS7 lysate on small-molecule microarray, probe aHis, 635 nm (AID 1123); settings: COS7 cell lysate, fluorescence, higher = more signal;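 also: z-score combines 667nm fluorescence intensity with signal-to-noise per printed compound spot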
[7] = compound binding in COS7 lysate, probe aLAP1, primary screen, cell lysate, small-molecule microarray (AID 1124); settings: probe aLAP1, fluorescence, higher = more signal;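 also: lysate comes from COS7 cells expressing LAP1 and is applied at 0.3 µg/mL; score merges spot fluorescence near 667 nm with signal-to-noise over triplicate slides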
[8] = system: Sam68 (KHDRBS1); assay: Sam68 small-molecule binders, primary screen, biochemical, small-molecule microarray, 635 nm fluorescence (AID 1125); settings: small-molecule microarray binding, higher = more signal;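 also: score merges 667 nm channel intensity with signal to noise over triplicate slides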
[9] = system: Chordin-like protein 2 (CHRDL2); assay: CHRDL2 small-molecule binders, primary screen, biochemical, small-molecule microarray, 635 nm fluorescence (AID 1126); settings: small-molecule microarray binding, fluorescence 635 nm; higher = more signal;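 also: printed compound slides probed with Chrdl2 protein at 4 µg/mL for 1 h at 4 C; score merges 667 nm emission intensity with signal to noise over three replicate slides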
[10] = target: Concanavalin-A (Canavalia ensiformis) (UniProt P02866); assay: ConA small-molecule binders, primary screen, artefact control for SMM control protein annotation, biochemical, small-molecule microarray, Alexa647 label, 635 nm (AID 1127); settings: ConA-A647 binding fluorescence, higher = more signal;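 also: z combines 667 nm emission intensity with signal-to-noise across three replicate slides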
Concanavalin-A (Canavalia ensiformis), sequence (P02866 whole entry, looked up): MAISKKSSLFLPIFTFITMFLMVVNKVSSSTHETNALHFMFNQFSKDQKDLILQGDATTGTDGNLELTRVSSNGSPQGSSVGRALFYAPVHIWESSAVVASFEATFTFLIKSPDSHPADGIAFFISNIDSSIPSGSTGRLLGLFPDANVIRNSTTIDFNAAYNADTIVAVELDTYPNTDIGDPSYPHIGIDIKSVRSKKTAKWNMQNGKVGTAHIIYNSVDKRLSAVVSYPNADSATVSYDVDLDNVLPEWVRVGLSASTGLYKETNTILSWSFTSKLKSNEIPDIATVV

[11] = anti-His antibody binders, primary screen, artefact control for SMM control protein annotation, biochemical, small-molecule microarray, 635 nm fluorescence (AID 1128); settings: anti-His Alexa647 antibody binding, higher = more signal;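 also: score merges feature fluorescence with signal-to-noise for each printed compound spot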
[12] = system: Human papillomavirus type 1a E7 protein (residues 1-88); assay: HPV1a E7 small-molecule binders, primary screen, biochemical, small-molecule microarray, residues 1-88, 635 nm (AID 1129); settings: small-molecule microarray binding, fluorescence 635 nm; higher = more signal
[13] = target: Focal adhesion kinase 1 (Homo sapiens) (UniProt Q05397); assay: small-molecule microarray binders of FAK, primary screen, biochemical, 635/667 nm fluorescence, BSA, DTT (AID 1130); settings: PTK2 binding, 635 nm fluorescence, higher = more signal;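 also: composite of spot emission at 667 nm and signal to noise over triplicate slides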
Focal adhesion kinase 1 (Homo sapiens), sequence (Q05397 whole entry, looked up): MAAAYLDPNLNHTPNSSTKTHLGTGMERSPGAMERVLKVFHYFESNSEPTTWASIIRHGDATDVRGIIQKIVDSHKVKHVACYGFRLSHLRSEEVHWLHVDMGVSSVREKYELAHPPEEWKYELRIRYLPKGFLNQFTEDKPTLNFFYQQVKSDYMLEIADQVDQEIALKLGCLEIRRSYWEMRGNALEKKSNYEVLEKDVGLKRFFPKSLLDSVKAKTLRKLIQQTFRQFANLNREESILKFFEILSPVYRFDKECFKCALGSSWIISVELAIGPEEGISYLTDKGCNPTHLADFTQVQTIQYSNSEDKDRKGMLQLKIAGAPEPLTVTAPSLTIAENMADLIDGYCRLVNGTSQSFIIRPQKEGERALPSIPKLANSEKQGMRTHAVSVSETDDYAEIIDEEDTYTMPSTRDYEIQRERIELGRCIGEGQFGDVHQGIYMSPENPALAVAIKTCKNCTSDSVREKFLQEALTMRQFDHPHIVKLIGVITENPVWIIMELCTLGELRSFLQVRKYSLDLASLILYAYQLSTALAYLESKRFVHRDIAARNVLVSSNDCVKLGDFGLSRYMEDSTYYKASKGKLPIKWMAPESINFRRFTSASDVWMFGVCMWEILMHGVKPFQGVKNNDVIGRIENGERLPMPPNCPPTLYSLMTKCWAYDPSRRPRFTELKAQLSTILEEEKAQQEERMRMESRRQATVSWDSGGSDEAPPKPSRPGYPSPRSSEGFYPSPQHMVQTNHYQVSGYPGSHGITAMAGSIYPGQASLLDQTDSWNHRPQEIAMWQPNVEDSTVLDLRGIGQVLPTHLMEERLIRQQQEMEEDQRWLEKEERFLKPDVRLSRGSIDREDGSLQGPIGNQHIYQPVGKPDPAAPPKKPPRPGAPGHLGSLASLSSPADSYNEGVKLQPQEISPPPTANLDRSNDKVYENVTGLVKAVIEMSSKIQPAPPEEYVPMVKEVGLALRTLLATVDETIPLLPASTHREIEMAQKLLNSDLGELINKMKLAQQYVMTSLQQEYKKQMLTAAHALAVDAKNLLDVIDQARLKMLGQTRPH

[14] = system: Fibrinogen (Alexa647-labelled); assay: fibrinogen binders on compound microarrays, profiling panel, artefact control for SMM control-protein annotation, biochemical, small-molecule microarray, 635/667 nm fluorescence (AID 1131); settings: fibrinogen-A647 binding fluorescence, higher = more signal;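 also: z-score merges 667 nm fluorescence with per-spot signal-to-noise over triplicate slides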
[15] = target: Follistatin (Homo sapiens) (UniProt P19883); assay: follistatin binders on small-molecule microarrays, primary screen, biochemical, small-molecule microarray, 635/667 nm fluorescence (AID 1132); settings: FST binding, 635 nm fluorescence, higher = more signal
Follistatin (Homo sapiens), sequence (P19883 whole entry, looked up): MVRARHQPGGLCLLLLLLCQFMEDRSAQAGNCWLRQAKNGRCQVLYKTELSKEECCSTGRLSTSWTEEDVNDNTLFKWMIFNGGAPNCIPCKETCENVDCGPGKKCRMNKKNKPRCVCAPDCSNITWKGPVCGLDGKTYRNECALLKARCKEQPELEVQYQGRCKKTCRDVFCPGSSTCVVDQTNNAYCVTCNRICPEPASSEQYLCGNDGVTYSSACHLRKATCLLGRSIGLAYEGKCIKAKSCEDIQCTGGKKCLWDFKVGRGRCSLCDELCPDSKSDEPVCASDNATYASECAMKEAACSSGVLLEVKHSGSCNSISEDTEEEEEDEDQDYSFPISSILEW

[16] = target: Fibroblast growth factor 2 (Homo sapiens) (UniProt P09038); assay: FGF2 binders on small-molecule microarrays, primary screen, biochemical, small-molecule microarray, 635/667 nm fluorescence (AID 1133); settings: small-molecule microarray binding, FGF2, fluorescence 635/667; higher = more signal
Fibroblast growth factor 2 (Homo sapiens), sequence (P09038 whole entry, looked up): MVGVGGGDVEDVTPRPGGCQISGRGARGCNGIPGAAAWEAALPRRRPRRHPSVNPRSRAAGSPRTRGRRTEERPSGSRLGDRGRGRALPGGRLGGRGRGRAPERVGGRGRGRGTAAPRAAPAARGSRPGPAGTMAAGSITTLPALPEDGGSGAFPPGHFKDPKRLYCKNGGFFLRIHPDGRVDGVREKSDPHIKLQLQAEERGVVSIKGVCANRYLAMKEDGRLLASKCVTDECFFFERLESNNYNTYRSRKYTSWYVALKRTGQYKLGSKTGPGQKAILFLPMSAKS

[17] = mitochondrial membrane potential change in A549 cells, profiling panel, cell-based, JC-1 fluorescence, basal, 24 h, 100 nL (AID 1138); settings: higher = more signal;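 also: A549 lung adenocarcinoma cells under basal conditions with no added stimulus; test concentration not given here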
[18] = system: Lefty1; assay: Lefty1 binders on small-molecule microarrays, primary screen, biochemical, small-molecule microarray, 635/667 nm fluorescence (AID 1139); settings: small-molecule microarray binding, fluorescence 635/667; higher = more signal
[19] = system: wheat germ agglutinin (Triticum aestivum), Alexa647-labelled; assay: wheat germ agglutinin binders on compound microarrays, profiling panel, artefact control for SMM control-protein annotation, biochemical, small-molecule microarray, 635/667 nm fluorescence (AID 1140); settings: WGA-A647 binding, 635 nm fluorescence, higher = more signal;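 also: score merges 667 nm feature emission with signal to noise over triplicate slides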
[20] = target: Luciferin 4-monooxygenase (Photinus pyralis) (UniProt P08659); assay: firefly luciferase enzyme inhibitors, primary screen, biochemical, luminescence, purified enzyme, 2006 set (AID 1141); settings: SteadyGlo luminescence, 30 min, higher = more signal, called active from +8 up or from −8 down;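 also: cell-free assay with purified firefly luciferase at 100 ng per well in PBS; test concentration not given here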
Luciferin 4-monooxygenase (Photinus pyralis), sequence (P08659 whole entry, looked up): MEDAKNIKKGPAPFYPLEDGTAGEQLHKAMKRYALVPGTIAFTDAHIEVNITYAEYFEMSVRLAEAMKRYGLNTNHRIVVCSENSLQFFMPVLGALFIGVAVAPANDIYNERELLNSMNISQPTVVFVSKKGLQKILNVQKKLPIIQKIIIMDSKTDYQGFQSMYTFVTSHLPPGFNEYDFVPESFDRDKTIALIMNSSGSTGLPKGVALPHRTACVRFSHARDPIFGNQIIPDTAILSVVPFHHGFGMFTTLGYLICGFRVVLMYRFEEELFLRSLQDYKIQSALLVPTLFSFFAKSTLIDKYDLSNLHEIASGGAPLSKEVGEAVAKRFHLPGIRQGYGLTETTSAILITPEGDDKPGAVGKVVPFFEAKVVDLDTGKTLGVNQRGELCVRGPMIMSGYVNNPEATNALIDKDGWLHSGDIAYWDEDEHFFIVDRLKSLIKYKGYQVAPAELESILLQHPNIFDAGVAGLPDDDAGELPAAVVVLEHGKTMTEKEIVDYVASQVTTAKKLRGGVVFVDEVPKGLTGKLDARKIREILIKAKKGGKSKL

Compound | composite z-score [1] | composite Z-score [2] | composite z-score [3] | composite z-score [4] | composite z-score [5] | composite z-score [6] | composite z-score [7] | composite z-score [8] | composite z-score [9] | composite z-score [10] | composite z-score [11] | composite z-score [12] | composite z-score [13] | composite z-score [14] | composite z-score [15] | composite z-score [16] | z-score [17] | composite z-score [18] | composite z-score [19] | z-score [20]
COc1cc(CO)cc(I)c1O[C@H]1C=C(C(=O)NCCO)C[C@@H](NCc2ccccc2F)[C@@H]1O | 0.162 | 0.235 (inactive) | 0.0979 | -0.179 | 0.218 | 0.558 | 0.303 | 1.02 | 0.486 | 0.746 | 0.271 | 1.17 | 0.0691 | 0.124 | 0.347 | 0.974 | 1.72 | 1.19 | 0.278 | -0.0791 (inactive)
C=C(/C(=C/C[C@@H](OC(=O)c1ccncc1)c1ccccc1OCCO)c1cc(C(=O)OC)ccc1OC)C(C)C | 0.359 | -0.0951 (inactive) | 0.138 | -0.0895 | 0.676 | 1.75 | 0.457 | 1.25 | 0.0435 | 0.474 | 0.0652 | 1.2 | 0.378 | -0.325 | 0.64 | 0.806 | 3.35 | 0.782 | 0.986 | -1.47 (inactive)
COC(=O)[C@H](Cc1ccccc1)N1CC(/C=C/C2CC2)=C[C@@H]1[C@@H](O)Cc1ccccc1 | 0.506 | -0.325 (inactive) | 0.126 | -0.166 | 0.171 | 0.992 | 1.66 | 1.34 | 0.779 | 1 | 0.303 | 1.14 | 0.28 | 0.971 | 0.958 | 0.418 | 0.33 | 1.26 | 0.982 | -0.186 (inactive)
CC(C)(C)N1CC=CC23O[C@@H]4C=CCOC(=O)[C@@H]4[C@H]2C(=O)N(CCCO)[C@@H]3C1=O (stereo not given in full) | -1.37 | 0.701 (inactive) | -0.478 | -0.179 | 0.917 | 0.216 | -0.343 | -1.01 | -1.64 | -1.62 | -1.08 | -1.21 | -0.595 | -1.79 | -1.79 | -1.28 | -0.908 | -1.34 | -1.13 | -0.11 (inactive)
CCOC(=O)C1=CC[C@@H](c2ccc([N+](=O)[O-])cc2)N(S(=O)(=O)c2ccc(C)cc2)[C@H]1c1ccccc1 | 0.845 | 0.312 (inactive) | 0.233 | -0.0297 | 0.373 | 2.21 | 0.359 | 1.28 | 0.402 | 0.842 | 1.89 | 1.21 | 0.471 | 0.979 | 1.01 | 0.554 | 1.26 | 0.969 | 0.695 | 1.94 (inactive)
CCCCN1CC=CC23O[C@@H]4C=CCOC(=O)[C@@H]4[C@H]2C(=O)N(CCCO)[C@@H]3C1=O (stereo not given in full) | 0.335 | 0.064 (inactive) | -0.321 | -0.179 | 0.868 | 0.726 | 0.95 | 0.237 | -0.565 | -0.926 | 0.56 | -0.518 | -0.609 | -1.28 | -1.45 | -0.682 | -1.08 | -0.199 | -0.929 | -0.135 (inactive)
COc1ccc(NN2C(C(O)c3ccco3)C=CC3C(=O)N(C4CCCCC4)C(=O)C32)cc1 (stereo not given) | 0.749 | 0.0786 (inactive) | 0.353 | -0.115 | 0.377 | 1.44 | 0.564 | 1.32 | 0.0446 | 1 | 1.04 | 1.22 | 0.653 | 0.936 | 1.25 | 0.484 | 0.265 | 0.655 | 1.19 | -0.358 (inactive)
CCCCN1CC=CC23O[C@@H]4C=CCOC(=O)[C@@H]4[C@H]2C(=O)N(C(C)CO)[C@@H]3C1=O (stereo not given in full) | -1.04 | -0.527 (inactive) | -0.154 | -0.118 | 0.904 | -0.819 | -0.0435 | -1.6 | -1.98 | -1.33 | -0.461 | -1.01 | -0.243 | -1.32 | -1.55 | -0.588 | -0.414 | -1.56 | -1.02 | -0.313 (inactive)
C=CCN1C(=O)[C@@]2(O[C@@H](CCO)[C@H]([Si](C)(C)c3ccc(OC)cc3)[C@H]2C)c2cc(N3C(=O)c4ccccc4Oc4ccccc43)ccc21 | 0.593 | 0.0553 (inactive) | -0.145 | -0.133 | 0.307 | 1.15 | 0.478 | 0.522 | -0.0806 | 0.854 | 0.939 | 0.551 | 0.17 | 0.485 | 0.144 | 0.675 | 0.00401 | 0.24 | 0.615 | -1.49 (inactive)
COc1ccc(C(O)C2C=CC3C(=O)N(c4ccccc4)C(=O)C3N2Nc2ccccc2)cc1OCc1ccccc1 (stereo not given) | 0.853 | 0.153 (inactive) | 0.505 | -0.0798 | 0.503 | 3.06 | 0.0392 | 1.31 | -0.356 | 1.09 | 0.621 | 1.24 | 0.315 | 0.942 | 1.22 | -0.132 | -0.0208 | 0.788 | 1.22 | -0.414 (inactive)
O=C1OCC=C[C@H]2OC34C=CCN(c5ccc(Cl)cc5)C(=O)[C@H]3N(CCCCCO)C(=O)[C@@H]4[C@@H]12 (stereo not given in full) | 0.387 | 0.0583 (inactive) | -0.42 | -0.168 | 0.807 | -0.347 | 0.406 | -1.56 | -0.971 | -0.893 | 3.93 | -0.434 | 0.0336 | -0.825 | -1.03 | -0.994 | 0.731 | -1.52 | -0.519 | -0.232 (inactive)
CC[C@@H]1[C@H]2C3C(=O)N(CC)C(=O)C3CC(=O)[C@H]2[C@H](c2ccc(C)cc2)N1S(=O)(=O)c1ccc(C)cc1 (stereo not given in full) | 0.779 | -0.337 (inactive) | 0.0271 | -0.0468 | 0.512 | 1.21 | -0.357 | 1.33 | -0.49 | 0.914 | 0.733 | 1.1 | 0.213 | 0.142 | 0.532 | 0.087 | 1.18 | 0.201 | 0.676 | 0.497 (inactive)
[N-]=[N+]=Nc1ccccc1[C@H]1OC(c2ccc(OCCCO)cc2)=N[C@@]1(CCS(=O)(=O)c1ccccc1)C(=O)N1CCCCC1 | 0.949 | -0.311 (inactive) | 0.355 | -0.0439 | 0.647 | 2.65 | 0.0866 | 1.3 | -0.106 | 1.19 | 2.65 | 1.23 | 0.944 | 0.989 | 0.83 | -0.0535 | -1.11 | -0.0647 | 1.27 | -11.7 (active)
CN1C(=O)C2C(C1=O)C1C=C(c3ccc(CO)cc3)C2C(c2cccs2)N1Cc1cccc(OC(F)(F)F)c1 (stereo not given) | 0.866 | -0.228 (inactive) | 0.0824 | -0.152 | 0.47 | 1.98 | 0.37 | 1.28 | 0.0434 | 1.08 | 1.87 | 1.25 | 0.726 | 1.02 | 0.942 | 0.384 | 0.38 | 0.733 | 0.661 | 0.117 (inactive)
Cc1ccc(S[C@]2(C(=O)NC(C)C)CC(=O)N(Cc3ccccc3C(F)(F)F)[C@@H]2c2ccc(CO)cc2I)cc1 | 0.671 | 0.0903 (inactive) | -0.236 | -0.128 | 0.344 | 0.352 | -0.0811 | 0.0747 | -1.35 | -0.03 | 1.15 | -0.0732 | 0.955 | -0.515 | 0.0697 | -0.848 | -0.279 | -1.03 | -0.229 | 1.35 (inactive)
